Source: PubChem BioAssay (The Scripps Research Institute Molecular Screening Center)
MITF primary = blocks human microphthalmia-associated transcription factor | O75030 | AlphaScreen MITF homodimerization, bead proximity signal | inhibition, % at 2.6 µM | 650,000 compounds, 0.91% hits; in the data active = inhibition above about 50%
TEAD-YAP inh = TEAD-YAP interaction inhibition | HEK-TIYL cells, TEAD-Gal4/YAP UAS-luciferase luminescence | inhibition, % at 9.12 µM | AID 1259422 | 640,000 compounds, 1.4% hits; in the data active = inhibition above about 32%
FBW7 activator = activators of human E3 ligase FBW7 | Q969H0 | AlphaScreen FBW7–phospho-cyclin E peptide binding, activator screen | normalized activity (activation), % at 26.1 µM | 650,000 compounds, 0.13% hits | AID 1259310; in the data active = normalized activity above about 1.9%;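 also: purified mutant Fbw7 with reduced substrate affinity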
GPR151 activ = human GPR151 activation; Q8TDV0; PathHunter beta-arrestin GPR151 cells, luminescence; activation, % at 11.2 µM; 650,000 compounds, 1% hits; AID 1508602; in the data active = activation above about 4.9%
Target sequence (Q8TDV0 whole entry, looked up): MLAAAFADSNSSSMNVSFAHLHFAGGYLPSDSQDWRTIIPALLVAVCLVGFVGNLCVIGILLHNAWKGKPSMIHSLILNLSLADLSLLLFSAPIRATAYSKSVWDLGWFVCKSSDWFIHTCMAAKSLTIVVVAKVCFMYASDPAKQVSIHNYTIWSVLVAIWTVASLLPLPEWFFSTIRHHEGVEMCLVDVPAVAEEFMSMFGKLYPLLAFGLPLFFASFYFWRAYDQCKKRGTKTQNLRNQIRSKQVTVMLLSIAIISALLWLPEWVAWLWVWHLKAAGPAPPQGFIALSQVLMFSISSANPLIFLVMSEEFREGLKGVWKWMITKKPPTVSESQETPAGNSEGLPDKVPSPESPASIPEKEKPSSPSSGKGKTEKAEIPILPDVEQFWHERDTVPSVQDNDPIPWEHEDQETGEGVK
MITF confirm = confirmation of human MITF inhibitors | shares compounds with MITF primary | AlphaScreen MITF homodimerization, biotin/His-MITF beads | inhibition, % at 2.6 µM | 4,700 compounds, 16% hits | AID 1259372;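 active = inhibition above a cutoff derived from the DMSO control wells, cut at about 28% in these data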;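 also: inhibitors lower the bead chemiluminescence by keeping MITF from dimerizing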
AS interf DR = counter-screen: compounds optically interfering with AlphaScreen. shares compounds with MITF primary. IC50, µM. AID 1259373. 480 compounds, 6% hits. AlphaScreen optical interference counterscreen, cell-free; call rule not given here
AlphaScreen intf2 = optically interferes with AlphaScreen signal. shares compounds with MITF primary. inhibition, % at 2.6 µM. 4,700 compounds, 7.6% hits. LysRS AlphaScreen counterscreen, signal interference, triplicate. AID 1259376;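 active = inhibition above a cutoff derived from the DMSO control wells, cut at about 30% in these data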
Large screens that a line does not name were inactive (follow-up assays come after a bar, where shown); ! = a repeat was not active. Shown are actives, neighbours in structure and some others; about 3.5% of the full set was active somewhere.

COc1ccc(Cc2nnc(N/N=C/c3cccc([N+](=O)[O-])c3)[nH]c2=O)cc1OC	none
COc1ccc(C2/C(=C(/O)c3ccc(F)cc3)C(=O)C(=O)N2CCCCCC(=O)O)c(OC)c1 (configuration not stated)	none
CC1CCC(N2CCN(C(=O)c3ccccc3)CC2)CC1 (configuration not stated)	none
O=C(c1ccccc1)c1cc(Cl)ccc1N=Cc1c(O)[nH]c(=S)[nH]c1=O	none
COCCC(=O)NCc1nc(N2CCN(c3ccccc3OC)CC2)c2ccccc2n1	none
CS(=O)(=O)c1ccc(F)c(NC(=O)c2cccc(C(F)(F)F)c2)c1	none
COc1cccc(CN2CCN(Cc3ccc(F)cc3)CC2)c1OC	MITF primary 80 | MITF confirm inactive | AlphaScreen intf2 inactive
Cc1ccccc1OCC(=O)N/N=C/c1ccc(O)cc1	none
CCOC(=O)c1c(NC(=O)C(C)Sc2nnc(CNC(=O)c3cccs3)n2C2CCCCC2)sc2c1CCCCC2 (configuration not stated)	none
O=C1N[C@@H](Cc2ccccc2)C(=O)N2CCN(C(=O)NC3CCCCC3)C[C@H]12	MITF primary 75.7 | MITF confirm 69.3 | AS interf DR inactive | AlphaScreen intf2 inactive
CCn1c2ccccc2n2c(=O)n(CC(=O)NCc3ccco3)nc12	none
O=C(O)CCCNC(=O)/C=C/c1ccco1	MITF primary 62 | MITF confirm 59 | AS interf DR inactive | AlphaScreen intf2 inactive
Cc1ccc(OCC(=O)c2ccc(O)cc2O)cc1	none
CCOc1ccccc1/C=N\NC(=O)c1ccco1	MITF primary 70 | MITF confirm inactive | AlphaScreen intf2 inactive
O=[N+]([O-])c1ccccc1CN1CCN(CCO)CC1	MITF primary 77 | MITF confirm inactive | AlphaScreen intf2 inactive
CN1C(=O)[C@H]2CN(C(=O)NC3CCCCC3)CCN2C(=O)[C@@H]1Cc1ccccc1	MITF primary 74 | MITF confirm 69 | AS interf DR inactive | AlphaScreen intf2 inactive
O=S(=O)(c1ccccc1)N1CCN(Cc2cccc(Cl)c2)CC1	MITF primary 63.7 | MITF confirm inactive | AlphaScreen intf2 inactive
COc1cc(CN2CCN(Cc3ccc(SC)cc3)CC2)cc2c1OCO2	MITF primary 65 | MITF confirm inactive | AlphaScreen intf2 inactive
O=C(c1ccc2c(c1)OCO2)N1CCCCCC1	none
COc1ccc(C2C(C#N)=C(N)Oc3c2sc2ccccc32)cc1[N+](=O)[O-] (configuration not stated)	none
O=[N+]([O-])C1=C(Nc2ccc(Cl)c(Cl)c2)CS(=O)(=O)C1	none
COc1ccc(Cc2nnc(N/N=C/c3c(CO)cnc(C)c3O)[nH]c2=O)cc1OC	MITF primary 111.5 | MITF confirm 107.3 | AlphaScreen intf2 99.9
CS(=O)(=O)N(CC(=O)Nc1ccc(OCc2ccccc2)cc1)C1CCCCC1	none
Cc1ccc(CN2CCN(S(=O)(=O)c3ccccc3)CC2)cc1	MITF primary 70.7 | MITF confirm inactive | AlphaScreen intf2 inactive
O=C(c1cccc(F)c1)N1CCN(Cc2ccncc2)CC1	MITF primary 78 | MITF confirm 64 | AS interf DR inactive | AlphaScreen intf2 inactive
CCC(NC(=O)c1cc(-n2cnnc2)ccc1Cl)c1ccccc1 (configuration not stated)	none
Cc1cc(/C=C2\C(=O)NC(=O)N(c3ccc(F)cc3)C2=O)c(C)n1C1CC1	none
CCN1CCN(CCOc2ccc([N+](=O)[O-])c(C)c2)CC1	MITF primary 65 | MITF confirm inactive | AlphaScreen intf2 inactive
CC(C)(c1ccccc1)c1ccc(OCC(O)CN2CCCCC2)cc1 (configuration not stated)	none
Cc1ccc(C(C)(C)C)c(OCCOCCN(C)C)c1	MITF primary 68.0 | MITF confirm inactive | AlphaScreen intf2 inactive
CCOc1cc(N2CCOCC2)c(OCC)cc1NC(=O)c1cccc([N+](=O)[O-])c1C	none
O=C(CC(Nc1ccc(F)cc1)C(=O)O)c1ccccc1 (configuration not stated)	none
O=C(NCCNCc1cccs1)c1ccc(F)cc1	MITF primary 55 | MITF confirm inactive | AlphaScreen intf2 inactive
COc1ccc(C(=O)N2CCN(Cc3ccc(C(F)(F)F)cc3)CC2)cc1OC	MITF primary 51, TEAD-YAP inh 49 | MITF confirm inactive | AlphaScreen intf2 inactive
CN(CCc1ccccn1)Cc1cccc(Cl)c1	MITF primary 51 | MITF confirm inactive | AlphaScreen intf2 inactive
COc1ccc(CN2CCN(C3CCCC3)CC2)c(OC)c1OC	MITF primary 52 | MITF confirm inactive | AlphaScreen intf2 inactive
CC(C)NC(=O)c1ccc2c(=O)n(CCC3=CCCCC3)c(=S)[nH]c2c1	MITF primary 83.9 | MITF confirm inactive | AlphaScreen intf2 inactive
Cc1cccn2c(CNC3CCCc4ccccc43)c(C(=O)N3CCOCC3)nc12 (configuration not stated)	none
CCOC(=O)C1CCN(C(=O)C2CCN(Cc3ccc(CC)cc3)CC2)CC1	MITF primary 61 | MITF confirm inactive | AlphaScreen intf2 inactive
Clc1ccc(OCCCCN2CCNCC2)c(Br)c1	MITF primary 79 | MITF confirm inactive | AlphaScreen intf2 inactive
CN(Cc1ccccc1)C1CCN(Cc2ccncc2)CC1	MITF primary 81 | MITF confirm inactive | AlphaScreen intf2 inactive
COC(=O)C1=C(C)N(Cc2ccccc2)C(=O)NC1c1ccc(F)cc1 (configuration not stated)	none
CCOc1ccc(S(=O)(=O)N2c3ccc(F)cc3CCC2C)c2cccnc12 (configuration not stated)	TEAD-YAP inh 50
CCOC(=O)C1=C(C)N=c2s/c(=C\c3ccc(OC)cc3)c(=O)n2C1c1ccccc1OC (configuration not stated)	none
Cc1ccc(CNC(=O)CCCNS(=O)(=O)c2cccc3nsnc23)cc1	none
CCc1ccccc1NC(=O)CSc1nc2nc(C)c(Cc3ccc(F)cc3Cl)c(C)n2n1	none
CC(=O)Nc1cccc(Oc2nnc(-c3ccc(Cl)cc3)c3ccccc23)c1	none
COc1ccc(CNC(=O)N2CCC(Cn3cnc4ccccc43)CC2)cc1	MITF primary 58 | MITF confirm inactive | AlphaScreen intf2 inactive
Cc1ccc(C(=O)CN(C(=O)CCl)c2ccccc2)cc1	TEAD-YAP inh 36
Cc1nccn1CCOc1ccc(Cl)cc1	MITF primary 63 | MITF confirm inactive | AlphaScreen intf2 inactive
Cc1cccc(NC(=O)CC2Sc3ccc(C(F)(F)F)cc3NC2=O)c1C (configuration not stated)	MITF primary 66 | MITF confirm inactive | AlphaScreen intf2 inactive
CCN1CCN(C(=O)NCc2noc3ccc(C)cc23)CC1	none
O=[N+]([O-])c1cccc(CN2CCN(C3CCN(Cc4ccccc4)CC3)CC2)c1	none
CCOC(=O)c1cnc(-n2[nH]c(C)cc2=O)[nH]c1=O	MITF primary 84.3 | MITF confirm 97.7 | AlphaScreen intf2 96.4
Cn1ccnc1C(NC(=O)Cc1ccc(O)cc1)c1ccccc1 (configuration not stated)	none
CN1C(=O)NC(=O)/C(=C/c2cn(Cc3ccccc3)c3ccccc23)C1=O	none
Clc1ccc(OCCOCCn2cncn2)cc1Cl	MITF primary 80 | MITF confirm inactive | AlphaScreen intf2 inactive
Clc1ccccc1CN1CCN(CC2CC3C=CC2C3)CC1 (configuration not stated)	MITF primary 74 | MITF confirm inactive | AlphaScreen intf2 inactive
CCOC(=O)c1cc2sccc2n1CC(=O)N(CC)CC	none
